The structures appear in SMILES notation. Results filed as inconclusive are left out. Values without a mark were called inactive. The source made the active and inactive calls. The call rests on the fitted dose curve; in most records, active means well fitted cell-killing curve with a large enough effect; inconclusive means small, poorly fitted or top-dose-only effect; inactive means flat fitted curve, though single readings scatter. Peptide text beside a SMILES is read from it. * marks the point of attachment. Hexanoyl = CCCCCC(=O)*
On the % scale 0 is the no-effect control and ±100 the full control effect; potency means the concentration at half of the fitted maximal effect.

This test is described as follows: HEK-293 Cancer Cell Toxicity qHTS against the NCATS CANVASS Library (AID 1347355). Further: nearly all actives have a fitted effect of over 65% in size. The following applies: HEK-293 viability, CellTiter-Glo luminescence, 72 h; series mostly up to 46.1 µM; activity change, negative = cytotoxicity: at the top concentration. The text has this: Natural products and their derivatives continue to be wellsprings of nascent therapeutic potential. However, many laboratories have limited resources for biological evaluation, leaving their previously isolated or synthesized compounds largely or completely untested. To address this issue, the Canvass library of natural products was assembled (https://tripod.nih.gov/canvass), in collaboration with academic and industry researchers, for quantitative high-throughput screening (qHTS) across a diverse set of cell-based and biochemical assays. The pure (>85% purity by liquid chromatography/mass spectrometry [LC/MS]) Canvass library of 346 natural products were submitted by 45 academic laboratories and companies around the world. We collected pure natural products to circumvent deconvolution and structure elucidation due to time and resource limitations. The library was formatted into 1536-well plates and evaluated in 50 qHTS (in an 11-pnt concentration series) bioassays with broad scope of disease-relevant mechanisms. The resulting data set from 50 different assays was then systematically analyzed to identify overall trends and specific natural products with interesting biological activities. Reported herein are the results of each individual qHTS and their corresponding assay protocol. National Center for Advancing Translational Sciences (NCATS), Rockville, MD National Institute of Health (NIH), Bethesda, Maryland
Cancer Cell Toxicity COV-362, OV-KATE, OV-SAHO, UWB1.289, UWB1.289-WTBRCA1, HEK-293, HPAF-II, Panc-1005, SW1088, and U-118MG-screen protocol. 1. In a 1536 well, white solid bottom tissue culture plates (Corning 7494), corresponding cells (COV-362, OV-KATE, OV-SAHO, UWB1.289, UWB1.289-WTBRCA1, HEK-293, HPAF-II, Panc-1005, SW1088, or U-118MG) were dispensed in each well at a final concentration of 1000 cells / well (6uL volume) using the Multidrop Combi (Thermo Fisher Scientific) dispenser. 2. The plates were incubated for 4 hours at 37 degrees C/5% CO2/95% Rh. 3. Compounds were pin transferred (~23nL volume) via Wako Pin-tool (Wako Automation, Richmond VA) equipped with a 1536 pin head. The assay plates were treated with compounds in an 11-pnt concentration series with a final concentration range of […] to 85uM. 4. Bortezomib was used as a single dose control (0.5mM column 4, rows 1 - 32) at a final concentration of 1.9uM and as a 16pnt titration (1mM; 1:2 dilution; 16-points; n = 2; column 3, rows 1 - 32) with final concentration range of 0.1nM - 3.8uM. 5. The assay plates were incubated for 72 hours at 37 degrees C/5% CO2/95% Rh. 6. 3uL CellTiter-Glo detection reagent was then added to the plates (columns 2 - 48, rows 1 - 32) and incubated at room temperature for additional 15min. 7. Luminescence signal was acquired via the ViewLux plate reader (PerkinElmer) using a clear filter, 2 second exposure and 2x binning settings.
A general note: Quantitative high-throughput screening tests each substance at several concentrations.
As for `COC(=O)[C@]1([C@H]2CCC(=O)O2)CC(=O)c2c(O)cc(C)cc2O1`, the “activity change, negative = cytotoxicity” value was 2.92%. Regarding `CO[C@@H](C[C@@H](C)[C@@H](O)/C=C/C=C/CNC(=O)C(C)(C)[C@H](O)\C(C)=C/C=C\C=C\Cc1cnco1)[C@]1(O)[C@@H](C)C(=O)N(C)[C@@]12COC2=O`, the result was inactive. As to `C=C1C[C@H]2O[C@@H]3[C@@H]4[C@H](CC[C@@](C)(O)[C@@H]42)[C@H](C)COC3(C)[C@@H](OC(=O)CCCCCCC)CC1=O` (stereo not given in full), the Potency was 14.8 µM (active). `CCCCCC(=O)N[C@@H](CC(C)C)C(=O)N[C@H](C=O)CCC(=O)O` (Hexanoyl-Leu-Glu-aldehyde): the call was inactive. Consider `CC[C@@H]1[C@H](C)[C@H](c2cc(OC)c(OC)cc2OC)[C@@H](C)[C@H](c2cc(OC)c(OC)cc2OC)[C@]12C=C(OC)C(=O)C=C2OC`, for which the Potency was 26.4 µM (active). `C=C1C(=O)O[C@H]2[C@H]1CCC(C)=C1CC[C@@](C)(O)[C@@H]12`: the Potency is 9.35 µM (active). On the same count and under the same terms, in the case of `COc1cc2c(c(O)c1O)C(=O)c1c(coc1C)C2=O` it was 9.35 µM (active).

Regarding `CCC(=O)N[C@@H](C[C@H](C)C(Cl)(Cl)Cl)C(=O)N1C(=O)C=C(OC)[C@@H]1C[C@H](C)CCl`, the molecule was classed as inactive. Consider `CC(=O)c1c(C)cc2c(c1O)C(=O)c1c(O)cc(O)cc1C2=O`, for which the molecule was classed as inactive. For the molecule `C[C@@]1(CCC(=O)Nc2c(O)ccc(C(=O)O)c2O)C(=O)C=C[C@]23C[C@H]4C[C@H](O[C@@]4(C)C2)C31` (stereo not given in full), the “activity change, negative = cytotoxicity” value is -4.28%. As for `O=C1CC(c2ccc(O)cc2)Oc2cc(O)cc(O)c21` (stereo not given), the “activity change, negative = cytotoxicity” value is 2.43%. The same measure, in the same setting: with `C/C=C(/C)c1c(Cl)c(O)c(C)c2c1Oc1c(Cl)c(O)c(Cl)c(C)c1C(=O)O2` the figure was -14.5%. For the molecule `C/C(=C\[C@H](C)C(=O)/C=C/CC1CC(=O)NC(=O)C1)[C@@H]1OC(=O)/C=C/CC/C=C/C[C@@H](O)[C@@H]1C`, the Potency was 3.72 µM (active).

As to `COc1c(O)cc(O)c2c(=O)cc(-c3ccccc3)oc12`, the “activity change, negative = cytotoxicity” value was -5.97%. On to `CC(C)=CCCC(C)(O)[C@H]1CC=C(C)C(O)C1` (stereo not given in full), for which the “activity change, negative = cytotoxicity” value is -9.35%.

For the molecule `O=C1c2c(O)cc(O)cc2OC(c2ccc(O)cc2)C1O` (stereo not given), the “activity change, negative = cytotoxicity” value is 1.61%.

Consider `C[C@H]1C=C[C@H]2CCCC[C@@H]2[C@H]1C(=O)[C@H]1CC2=C(C(=O)O)CCN2C1=O`, for which the “activity change, negative = cytotoxicity” value was -5.07%.

For `CO[C@H]1[C@@H](OC(=O)/C(C)=C\[C@@H]2O[C@@H]2[C@H]2O[C@H]2C)[C@H](O)[C@H](OCC23C[C@@H]4[C@H](C)CC[C@H]4C4(C=O)CC2C=C(C(C)C)C34C(=O)O)O[C@@H]1C` (stereo not given in full), the “activity change, negative = cytotoxicity” value was 3.53%. Take `CN1CCc2cc3c(c4c2C1(C)C(=O)c1cc(O)ccc1-4)OCO3` (stereo not given): the Potency was 18.7 µM (active). As to `COC(=O)c1cccc2oc(-c3cccc4oc(-c5c(C)cccc5O)nc34)nc12`, the “activity change, negative = cytotoxicity” value is -8.13%. Consider `COC(=O)[C@@]12Oc3cccc(O)c3C(O)=C1C(=O)C[C@H](C)[C@H]2O`, for which the “activity change, negative = cytotoxicity” value was -3.09% [at 91.4 µM]. As for `C[C@@]12C[C@@H](C[C@@H]3C(=O)O[C@@H](c4ccoc4)[C@H](OC(=O)c4ccccc4)[C@@H]31)OC2=O`, the call was inactive. On the same count and under the same terms, in the case of `O=Cc1ccc2n1C[C@]1(OC2)O[C@H](CO)[C@@H](O)[C@@H]1O` it was “inactive”.

With `Cc1cc(C)c(O)c(C(=O)CC2CC(=O)NC(=O)C2)c1`, the Potency is 3.72 µM (active). Turning to `CC(C)C[C@@H]1c2c(O)c(C=O)c(O)c(C=O)c2O[C@]2(C)C=C[C@@H](C(C)C)C[C@H]12`, the “activity change, negative = cytotoxicity” value was -22.3%. With `O=c1cc(-c2ccc(O)cc2)oc2cc(O)c([C@@H]3OC(CO)[C@H](O)[C@@H](O)[C@H]3O)c(O)c12` (stereo not given in full), the “activity change, negative = cytotoxicity” value is -3.56%. Regarding `CO[C@H]1/C=C/CCCCC(=O)O[C@@H](/C(C)=C/[C@H](C)C(=O)C[C@H](O)CC2CC(=O)NC(=O)C2)[C@@H](C)C1`, the Potency was 14.8 µM (active). The same measure, in the same setting: with `C/C(=C\[C@H](C)C(=O)C[C@H](O)CC1CC(=O)NC(=O)C1)[C@@H]1OC(=O)CCCC/C=C/C[C@@H](O)[C@@H]1C` the figure was 7.43 µM (active). The same measure, in the same setting: with `C[C@]12CC[C@]3(C1)[C@H](CC2=O)C[C@@H](OC(=O)c1ccccc1)[C@H]1[C@](C)(C(=O)O)CCC[C@@]13C` the figure was 13.2 µM (active). Take `COC12OC1(C13OC1(OC)C(=O)c1cc4cc(C)oc(=O)c4c(O)c1C3O)C(O)c1c(cc3cc(C)oc(=O)c3c1O)C2=O` (stereo not given): the “activity change, negative = cytotoxicity” value was -3.42%. On to `C/C=C(/CO)C(=O)O[C@@H]1[C@H](O)[C@@H](C(=O)OC)O[C@@H]2C[C@H]3OC(n4cnc5c(N)ncnc54)[C@H](OC)[C@H]3O[C@@]12O` (stereo not given in full), for which the “activity change, negative = cytotoxicity” value was -5.93%. On to `C[C@@]12CCC[C@@](C)(C(=O)O)[C@H]1C[C@@H](O)[C@@]13C[C@@H](CC[C@@H]21)[C@](C)(O)C3`, for which the molecule was classed as inactive. With `COc1c(O)cc2c(c1O)C(=O)c1c(coc1C)C2=O`, the “activity change, negative = cytotoxicity” value is -1.64%. With `CC1(C)CC[C@]2(CO)CC[C@]3(C)C(=CCC4[C@@]5(C)CC[C@H](O)C(C)(C)C5CC[C@]43C)C2C1` (stereo not given in full), the molecule was called inactive. In the case of `C/C(=C\[C@H](C)C(=O)C[C@H](O)CC1CC(=O)NC(=O)C1)[C@@H]1OC(=O)CCCC/C=C/[C@@H](O)C[C@@H]1C`, the Potency was 9.35 µM (active). Consider `CO/C=C/C(=O)c1cc2cnc3c(N)cc(=NC(=O)C(C)C)c([nH]1)c23`, for which the Potency was 0.166 µM (active). In the case of `CC[C@H]1[C@@H](C)[C@@H](c2cc(OC)c(OC)cc2OC)[C@H](C)[C@@H](c2cc(OC)c(OC)cc2OC)[C@@]12C=C(OC)C(=O)C=C2OC`, the Potency is 14.8 µM (active). For `[C-]#[N+][C@@]12C(=O)[C@@H]3[C@@H](O[C@@]4(C(=O)N(C)c5cccc1c54)C3(C)C)C(=O)[C@@]2(C)C=C`, the “activity change, negative = cytotoxicity” value is 1.53%. Regarding `C/C=C/c1cc2c(c(=O)o1)C(=O)[C@@H](O)[C@H](C)O2`, the Potency was 9.35 µM (active). Take `CCC(=O)CCCCC[C@@H]1NC(=O)[C@H]2CCCCN2C(=O)[C@H](C(C)C)NC(=O)[C@H](Cc2cn(OC)c3ccccc23)NC1=O`: the Potency was 5.26 µM (active).
